In the library only some 1.8% were active in any assay of this set; here they are far more common.
Fam108B inh: blocks mouse Fam108B hydrolase in RBBP9 counter-screen; recombinant Fam108B, FP-Rh probe fluorescence polarization; inhibition, % at 9.51 µM; 300,000 tested, 0.33% active; AID 1947;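 active = inhibition above the screen mean inhibition plus 3 SD, computed separately per campaign, cut at about 18% in these data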;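 also: inhibitors lower polarization as less probe binds the enzyme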
LYPLA2 inh: blocks human lysophospholipase 2, a PME1 counter-screen; O95372; recombinant LYPLA2, FP-Rh probe fluorescence polarization; inhibition, % at 5.9 µM; 320,000 tested, 0.38% active;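 active = inhibition above the screen-wide mean plus 3 SD, limit set per campaign, cut at about 26% in these data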;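 also: 0% = LYPLA2 with DMSO and 100% = wells lacking LYPLA2 enzyme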
PME-1 primary: PME-1 (human) inhibition; Q9Y570; recombinant PME-1, FP-Rh probe fluorescence polarization; inhibition, % at 5.9 µM; 320,000 tested, 0.53% active;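 active = inhibition above the campaign mean of all compounds plus 3 SD, cut at about 26% in these data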;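 also: competitive labeling of PME-1 active site by serine hydrolase directed probe; 0% = PME-1 with DMSO and 100% = wells lacking PME-1 enzyme; inhibitors block probe labeling so polarization falls and inhibition rises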
Target sequence (Q9Y570 whole entry, looked up): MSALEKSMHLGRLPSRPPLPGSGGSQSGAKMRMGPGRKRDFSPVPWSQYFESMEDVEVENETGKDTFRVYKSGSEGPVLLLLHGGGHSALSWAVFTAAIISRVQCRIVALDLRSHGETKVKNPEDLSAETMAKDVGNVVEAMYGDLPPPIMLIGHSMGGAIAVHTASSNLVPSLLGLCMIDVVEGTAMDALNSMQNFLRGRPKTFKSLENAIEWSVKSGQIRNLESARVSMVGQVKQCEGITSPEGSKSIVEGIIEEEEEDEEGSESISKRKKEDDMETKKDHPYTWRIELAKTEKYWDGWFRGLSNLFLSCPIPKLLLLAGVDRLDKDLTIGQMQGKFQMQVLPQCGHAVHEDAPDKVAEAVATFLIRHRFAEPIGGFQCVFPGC
GSTO1 counter: counter-screen for RBBP9 inhibitors: inhibitors of human GSTO1 | P78417 | recombinant GSTO1, activity-based probe fluorescence polarization | inhibition, % at 5.96 µM | 300,000 tested, 1.1% active;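 active = inhibition above the campaign mean inhibition plus 3 SD, cut at about 35% in these data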;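 also: 0% = GSTO1-1 with DMSO and 100% = wells lacking GSTO1-1 enzyme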
LYPLA1 inh: LYPLA1 (human) inhibition in PME1 counter-screen; O75608; recombinant LYPLA1, FP-Rh probe fluorescence polarization; inhibition, % at 5.9 µM; 320,000 tested, 0.16% active; AID 2174;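 active = inhibition above the mean of all tested compounds plus 3 SD, set per campaign, cut at about 14% in these data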;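 also: inhibitors block serine hydrolase probe labeling of LYPLA1 so polarization falls; 0% = enzyme with DMSO and 100% = wells lacking LYPLA1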
PAD4 inh: inhibitors of human PAD4; Q9UM07; recombinant PAD4, RCA probe fluorescence polarization; inhibition, % at 6.36 µM; 330,000 tested, 0.41% active; AID 485272;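 active = percent inhibition above a cutoff equal to the mean of all tested compounds plus 3 SD, cut at about 15% in these data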;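 also: 0% = PAD4 with RCA probe and DMSO and 100% = probe without PAD4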
Active calls of the source: *; x = no result given.

SMILES	Fam108B inh	LYPLA2 inh	PME-1 primary	GSTO1 counter	LYPLA1 inh	PAD4 inh
Cc1cc(Cl)ccc1C(=O)C1CCCN(C(=O)CCn2cncn2)C1 (stereo unspecified)	-1.8	-6.1	3.6	4.6	-4.3	-0.8
O=S(=O)(Nc1nc(-c2sccc2Cl)cs1)c1cc(Cl)ccc1Cl	28.6*	-4.7	13.2	40.1*	-2.0	-8.8
Cc1cccc(-c2nnc3n2N=C(c2ccccc2)CS3)c1	-0.6	12.8	5.2	1.8	6.2	-0.7
O=C(NNC(=O)c1cccnc1)NC1CCCCC1	2.7	2.4	-4.6	3.0	-4.2	-1.6
O=C(Nc1ccc(O)cc1)C1CC=CCC1 (stereo unspecified)	9.1	17.8	14.3	37.0*	7.4	5.3
O=C(OCCOCCN=C1NS(=O)(=O)c2ccccc21)c1ccccc1Br	-1.4	-1.1	34.0*	-0.8	0.0	-5.0
Cc1cc([N+](=O)[O-])ccc1NC(=O)CN1C2CCC1CC(NC(=O)NC13CC4CC(CC(C4)C1)C3)C2 (stereo unspecified)	-1.3	21.8	1.4	0.1	-4.5	2.1
O=C(Nc1ccc2[nH]c3c(c2c1)CCCC3)c1ccco1	4.0	-3.8	3.2	34.9*	-10.4	-2.4
CC(=O)c1ccc(N2CCN(C(=O)c3c(-c4ccccc4Cl)noc3C)CC2)cc1	0.0	0.2	1.6	-2.5	-0.1	-0.1
CCOC(=O)/C(C#N)=C1\SS/C(=C(/C#N)C(=O)OCC)S1	2.0	1.9	6.7	-0.2	1.6	0.5
CC(C)(C)NC(=O)NC(=O)CSc1nnc(COc2ccccc2Cl)o1	0.3	3.7	5.7	35.9*	3.8	0.4
Oc1nc(Nc2ccccc2)sc1/C=C1\C=Nc2ccccc21	14.3	-15.8	44.4*	-71.4	-11.5	-0.1
COc1ccccc1CNC(=O)CN1CCN(S(=O)(=O)c2cccs2)CC1	-0.2	7.9	16.9	4.2	-1.8	3.4
CCOC(=O)c1sc(Nc2nc3cc4c(cc3s2)OCO4)cc1C	4.3	-0.3	60.9*	-3.1	-11.5	-2.1
CC(=O)Nc1ccc(S(=O)(=O)NCCSCc2ccccc2Cl)cc1	-1.3	-1.5	1.9	53.9*	-4.2	-2.1
CCOc1cc(-c2cc(-c3ccc(N)cc3)nc(N)c2C#N)ccc1O	13.8	-5.5	41.1*	-21.9	2.1	-2.3
CC(=O)c1ccc(OCc2cc(C(=O)N3CCC(Oc4ccccc4C)CC3)no2)cc1	-2.8	13.3	0.4	-5.6	-2.4	0.0
O=C(N/C(=C\c1cccc([N+](=O)[O-])c1)C(=O)N1CCOCC1)c1ccco1	1.2	3.7	1.1	-5.9	-1.9	-1.3
N#CCC(N)=C(C#N)C#N	-0.8	-0.5	-7.8	78.8*	1.6	-13.0
CCC(C)c1ccc(S(=O)(=O)N2CCN(C(=O)COc3ccc4c(C)cc(=O)oc4c3)CC2)cc1 (stereo unspecified)	-9.8	0.5	37.8*	-6.3	-9.6	-0.9
O=C(NN=Cc1ccc(O)cc1O)c1ccccc1NS(=O)(=O)c1cccs1	x	x	x	x	x	-0.7
CC(=O)c1ccc(N2CCN(C(=S)Nc3ccc(Oc4ccccc4)cc3)CC2)cc1	-3.2	32.1*	2.1	4.3	4.6	0.4
CCc1nc2sc3c(c2c(=O)n1NC(=O)CCl)CCCC3	2.0	9.6	4.5	58.4*	5.6	2.2
COc1ccc(C(=O)NCCCCCCNC(=O)c2ccc(OC)cc2)cc1	0.8	-1.2	-0.5	-2.2	-2.8	-0.1
O=[N+]([O-])c1cc(O)c2ncccc2c1	9.5	-11.1	-4.0	36.7*	-6.3	-18.2
SMILES	Fam108B inh	LYPLA2 inh	PME-1 primary	GSTO1 counter	LYPLA1 inh	PAD4 inh
CCOc1ccc(CCNC(=O)c2ccc3c(=O)[nH]c4c(C(=O)NC(C)C)sc(=S)n4c3c2)cc1	11.0	9.8	10.4	-3.1	-0.2	-2.8
CCOC(=O)c1cc(-c2ccccc2)n(CCC(=O)N2CCN(c3ccc(OC)cc3)CC2)c1C	0.4	-2.9	-0.1	2.0	0.1	-3.5
Cc1cc(C(=O)C(C)Cl)c(C)n1Cc1ccco1 (stereo unspecified)	0.0	5.3	1.5	80.8*	-0.7	-6.9
CCCn1cc(CN2CCC(n3nccc3NC(=O)c3ccc4c(c3)OCO4)CC2)c(C)n1	1.7	3.0	3.0	7.4	1.5	-0.8
Clc1ccc(OCCOCCNCc2ccccc2)cc1Cl	-0.2	1.6	0.8	-0.3	-0.3	6.2
N#CCC(=O)c1ccccc1Oc1ccc(Cl)cc1	1.3	3.5	40.5*	6.7	-3.7	-3.6
